Screening data deposited in PubChem BioAssay by National Center for Advancing Translational Sciences (NCATS).
Sampled rows, rich in hits. Any-hit rate of the full collection: about 8.9%.
KB-V1 MDR tox: KB-V1 MDR subline cytotoxicity. AID 1347076. KB-V1 MDR cells viability, CellTiter-Glo, 72 h. actives 3.4% (n = 400,000). Potency, µM (highest dose often 46.1 µM), usual class: cytotoxic; further: nearly all actives have a fitted effect of over 60% in size
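Cytotoxicity toward P-gp-expressing KB-V1 cells was determined as loss of CellTiter-Glo luminescence after 72 h at 37 degrees C. Compounds were tested in quantitative HTS format across a concentration range, with curves fitted to normalized data.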
D3 ag: agonists of human D3 dopamine receptor; actives 0.58% (n = 410,000); D3R DiscoveRx beta-arrestin cells, luminescence, 90 min; P35462; AID 652048; max activation, %; in the data active means max activation above about 30%
Target sequence (P35462 whole entry, looked up): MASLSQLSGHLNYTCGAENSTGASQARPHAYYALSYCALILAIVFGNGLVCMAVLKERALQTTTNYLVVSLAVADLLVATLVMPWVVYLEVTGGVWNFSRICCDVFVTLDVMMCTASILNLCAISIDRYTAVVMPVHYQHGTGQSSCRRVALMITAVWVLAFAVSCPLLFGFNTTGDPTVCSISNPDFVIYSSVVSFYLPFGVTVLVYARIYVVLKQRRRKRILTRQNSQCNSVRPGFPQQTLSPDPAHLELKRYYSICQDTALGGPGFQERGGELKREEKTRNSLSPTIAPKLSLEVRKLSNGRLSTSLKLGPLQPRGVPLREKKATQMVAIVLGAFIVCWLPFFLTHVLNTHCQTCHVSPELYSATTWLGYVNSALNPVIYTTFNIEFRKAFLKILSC
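Agonist-mode cell screen: cells plated at 1500/well and incubated overnight at 37 °C, then exposed to library compounds for 90 min at 37 °C. Detection reagent was added for 30–60 min at room temperature, and luminescence was read.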
SW480 rerep: induces DNA re-replication in SW480 colon adenocarcinoma cells; AID 624297; Potency, µM (doses to about 46.1 µM), usual class: activators; actives 1.8% (n = 340,000); SW480 DNA re-replication, Hoechst DNA content imaging, 48 h; further: nearly all actives have a fitted effect of over 55% in size
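Hoechst fluorescence of nuclei (405 nm excitation, 500-530 nm emission) measured by plate-scanning imager after 48 hr compound exposure at 37 C; re-replication scored as increased number of nuclei with elevated intensity.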
KB-3-1 tox: kills parental KB-3-1 adenocarcinoma cells | Potency, µM (titrated, usually from 46.1 µM), hits mostly cytotoxic | AID 1347075 | KB-3-1 viability, CellTiter-Glo ATP luminescence, 72 h | actives 1.4% (n = 400,000); further: nearly all actives have a fitted effect of over 60% in size
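Multi-concentration cytotoxicity screen in KB-3-1 cells grown in DMEM lacking phenol red with 10% FBS. After 72 h at 37 °C with compound, ATP-dependent luminescence was recorded.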
MCF10A rereplic: DNA re-replication induction in MCF 10a cells. MCF 10A DNA re-replication, Hoechst nuclear intensity, 48 h. actives 2.9% (n = 350,000). Potency, µM (doses to about 46.1 µM), hits mostly activators; further: nearly all actives have a fitted effect of over 50% in size
D3 antag: antagonists of human D3 dopamine receptor. P35462. D3R cells, DiscoveRx beta-arrestin luminescence, antagonist mode; active compounds read low. max response, negative = inhibition, %. actives 2.5% (n = 360,000); in the data active means max response below about -50%; inconclusive means no clear call, values can overlap the other calls
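Cells plated overnight at 1500 cells/well, then exposed to library compounds with dopamine controls for 90 minutes at 37 degrees C. DiscoveRx reagent added for 30–60 minutes at room temperature; luminescence read, quantitative HTS format.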
Large screens that a line does not name were inactive; ! = repeats disagree. Unless noted, the call rests on the fitted dose curve; in most records, active means well fitted curve in the direction sought with a large enough effect; inconclusive means small, poorly fitted or top-dose-only effect, or another doubt; inactive means no such curve, though single readings can be large; an effect the other way counts as inactive or inconclusive.

CCNC(=O)CCSc1nc2cc(Cl)ccc2o1	SW480 rerep inconclusive
CC(C)n1c(/C=C/[C@H](O)C[C@H](O)CC(=O)O)c(-c2ccc(F)cc2)c2ccccc21	KB-V1 MDR tox inconclusive, SW480 rerep inconclusive, KB-3-1 tox inconclusive
OCC1OC(n2cnc3cc(Cl)c(Cl)cc32)C(O)C1O (configuration not stated)	D3 antag inconclusive (no result: SW480 rerep, MCF10A rereplic)
NC(=O)C1(N2CCCCC2)CCN(Cc2ccccc2)CC1	D3 antag -68
CCN1CCN(c2cn[nH]c(=O)c2Cl)CC1	D3 antag -74.9
Cn1c(O)c(/C=N/NC(=O)c2ccncc2)c(=O)n(C)c1=S	SW480 rerep 8.2µM, MCF10A rereplic 9.2µM
COc1ccc2c(c1)C(NC(C)=O)CCc1cc(OC)c(OC)c(OC)c1-2 (configuration not stated)	KB-V1 MDR tox 0.37µM, SW480 rerep 0.058µM, KB-3-1 tox 0.15µM, MCF10A rereplic inconclusive
CC(C)(C)c1ccc(OCC(=O)Nc2ccc(Cl)cc2C(=O)c2ccccc2)cc1	none (no result: SW480 rerep, MCF10A rereplic, D3 antag)
Cc1ccc(S(=O)(=O)CC(C)(O)C(=O)Nc2cccc(C(F)(F)F)c2)cc1 (configuration not stated)	D3 antag inconclusive
O=C(O)c1ccc2[nH]cc(CCCCN3CC=C(c4ccccc4)CC3)c2c1	D3 ag 73 (no result: KB-V1 MDR tox, KB-3-1 tox, D3 antag)
O=[N+]([O-])c1ccc(Cl)c([N+](=O)[O-])c1	KB-V1 MDR tox 16.4µM, SW480 rerep inconclusive, KB-3-1 tox inconclusive, MCF10A rereplic inconclusive
Cc1ccc(NC(=O)c2snnc2C)cc1Cl	KB-V1 MDR tox 10µM, KB-3-1 tox inconclusive
O=C(Cc1n[nH]c(=O)c2ccccc12)OCc1c(Cl)cccc1Cl	KB-V1 MDR tox inconclusive, KB-3-1 tox inconclusive, MCF10A rereplic inconclusive
CN(C)CC(C(=O)Cc1ccccc1)c1ccccc1 (configuration not stated)	KB-V1 MDR tox inconclusive, SW480 rerep 4.6µM, KB-3-1 tox 8.2µM, MCF10A rereplic 13µM, D3 antag -63
CCCCCCOc1ccc(C(=O)n2cnc(N)n2)cc1	MCF10A rereplic 23µM
Cc1cc(OCC(=O)N2CCN(CCc3ccncc3)CC2)ccc1Cl	none (no result: SW480 rerep, MCF10A rereplic, D3 antag)
Cn1c(O)c(C=NCCCN2CCCC2=O)c(=O)n(C)c1=O	D3 antag -65
CCOC(=O)[C@]12Cc3cc(C)ccc3[C@H]1N(Cc1ccccc1)C(=O)c1cc(OC)ccc12	KB-V1 MDR tox 9.2µM, KB-3-1 tox 18µM (no result: SW480 rerep, MCF10A rereplic)
O=C1NCN(c2ccccc2)C12CCN(C(c1cccc3ccccc13)c1nnnn1C1CCCCC1)CC2 (configuration not stated)	D3 antag -70 (no result: SW480 rerep, MCF10A rereplic)
C[N+]1(C)C2CC[C@H]1CC(OC(=O)C(CO)c1ccccc1)C2 (some centres not stated)	D3 antag -67
COc1cc(CC(C)N)c(OC)cc1Br (configuration not stated)	none (no result: KB-V1 MDR tox, SW480 rerep, KB-3-1 tox, MCF10A rereplic, D3 antag)
CCCCC[C@@H](O)C1C(=O)OC(C)[C@H](O)/C=C/C=C/C=C/C=C/C=C(\C)C(O)C(O)C(O)C[C@H](O)C[C@H](O)C[C@H](O)C[C@H](O)C[C@@H]1O (some centres not stated)	none (no result: KB-V1 MDR tox, SW480 rerep, KB-3-1 tox, MCF10A rereplic, D3 antag)
O=S(c1ccccc1)c1ccccc1	none
COc1cc2c(cc1OC)-c1c(OC)c(OC)cc3c1[C@H](C2)N(C)CC3	KB-V1 MDR tox 13µM, KB-3-1 tox inconclusive, D3 antag -59
Cc1ccccc1-n1c(C)nc2ccccc2c1=O	D3 ag 68!
COC(=O)C1=C(c2ccccc2OCc2ccccc2)C[C@@H]2CC[C@H]1N2C(=O)NCc1ccc(C(C)(C)C)cc1	KB-3-1 tox inconclusive, MCF10A rereplic inconclusive
CCN(CC)S(=O)(=O)c1cc(NC(=O)C(C)N2CC=C(c3ccccc3)CC2)ccc1C (configuration not stated)	KB-V1 MDR tox 16µM, SW480 rerep inconclusive, KB-3-1 tox 21µM
CCOC(=O)/C=C(C)/C=C/CC(C)CCCC(C)C (configuration not stated)	none (no result: KB-V1 MDR tox, D3 ag, KB-3-1 tox, D3 antag)
CCCN(CCC)C1Cc2cc(OC)c(OC)cc2C1	D3 antag -103
COc1ccc(Br)cc1CN1CCN(CCO)CC1	MCF10A rereplic inconclusive, D3 antag -87
CCC(=O)OC1(c2ccccc2)CCN(C)CC1	none (no result: KB-V1 MDR tox, SW480 rerep, KB-3-1 tox, MCF10A rereplic, D3 antag)
COc1cc(CN2CC(C)OC(C)C2)cc(OC)c1 (configuration not stated)	SW480 rerep inconclusive
Cc1cccc(-n2c(CC3C(=O)Nc4ccc(C)cc43)nc3ccccc3c2=O)c1 (configuration not stated)	none (no result: SW480 rerep, MCF10A rereplic, D3 antag)
CSCCC(c1nnnn1Cc1ccccc1)N1CCC2(CC1)C(=O)NCN2c1ccccc1 (configuration not stated)	KB-V1 MDR tox 15µM (no result: SW480 rerep, MCF10A rereplic)
COc1ccc(C(=O)CN2CCOCC2)cc1	none (no result: D3 ag, SW480 rerep, MCF10A rereplic, D3 antag)
CC[N+]12CCC(CC1)C(=C(c1ccccc1)c1ccccc1)C2	KB-3-1 tox 14.6µM
COc1cc2c(cc1OC)C1[C@H]3C(=CC[C@H]1OC2O)CCN3C (some centres not stated)	D3 antag -54
O=C1C(=O)c2cccc3cccc1c23	KB-V1 MDR tox inconclusive, SW480 rerep inconclusive, KB-3-1 tox 16µM, D3 antag -59
Oc1ccc2c3c1O[C@H]1[C@@H](O)CC[C@@]4(O)C(C2)N(CC2CCC2)CCC314 (some centres not stated)	none (no result: KB-V1 MDR tox, D3 ag, KB-3-1 tox, D3 antag)
Cc1cccc(OCC(=O)N2CCN(Cc3cc(=O)n4nc(-c5ccccc5Cl)sc4n3)CC2)c1	none (no result: SW480 rerep, MCF10A rereplic, D3 antag)
CCOC(=O)NC(C)(C)Cc1ccc(Cl)cc1	none (no result: KB-V1 MDR tox, SW480 rerep, KB-3-1 tox, MCF10A rereplic, D3 antag)
COc1ccc(C(CNC(=O)Cc2ccc(Cl)c(Cl)c2)N2CCCCC2)cc1 (configuration not stated)	MCF10A rereplic inconclusive, D3 antag -66.8 (no result: KB-V1 MDR tox, KB-3-1 tox)
C[C@H]1CCC[C@@H](O)CCC/C=C/c2cc(O)cc(O)c2C(=O)O1	KB-V1 MDR tox inconclusive, SW480 rerep inconclusive, MCF10A rereplic 10µM
ClCCN(CCCl)c1ccc(C=Nc2ccncc2)cc1	none (no result: D3 ag, SW480 rerep, MCF10A rereplic, D3 antag)
C[C@]12CC[C@H](N)CC1=CCC1C2CC[C@@]2(C)C1CC[C@@H]2O (some centres not stated)	SW480 rerep 18.4µM, MCF10A rereplic inconclusive
C=Cc1ccc(Cn2c(C)c(CNCCc3cc(OC)ccc3OC)c(C(=O)O)c2C)cc1	none (no result: SW480 rerep, MCF10A rereplic, D3 antag)
CCOC(=O)[C@]12Cc3cc(N(C)C)ccc3[C@H]1N(Cc1ccccc1)C(=O)c1ccccc12	KB-V1 MDR tox inconclusive, KB-3-1 tox inconclusive
